{
  "source": "PubChem BioAssay (NCI)",
  "note": "“And” between values parts separate entries of the source, which are not always exact repeats. Equal entries are not always repeated. The panel holds about 83,000 compounds, 20% with a hit somewhere; the sample as a whole holds those more often.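 Cells were grown in 96-well plates and exposed to the test compound at a single concentration for 48 hours; results are reported as percent growth, with values below 10 considered active.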 Values without a mark were called inactive. The source made the active and inactive calls.",
  "data": [
    {"tested_on": "MDA-MB-468 breast", "experiment": "NCI-60 one-dose screen, 48 h (100 = growth as untreated, 0 = no growth, -100 = all killed)", "conditions": "10 µM unless noted", "values": [
      {"smiles": "COc1cc2c(c(OC)c1OC)C(=O)CC(c1cccc(NC(=O)c3ccc(Br)cc3)c1)O2", "note": "(stereo not drawn)", "growth": "12.1%"},
      {"smiles": "COc1ccc(C)cc1OC", "growth": "137%"},
      {"smiles": "COC(=O)Nc1ccc(NC(=O)OC)cc1", "growth": "97.3%"},
      {"smiles": "O=C(O)c1cn(C2CC2)c2cc(N3CCN(C(=O)Nc4nc(-c5ccccc5)cs4)CC3)c(F)cc2c1=O", "growth": "27.1%"},
      {"smiles": "COc1ccc(C2=C/C(=C\\c3ccc(Cl)cc3)C(=O)N2/N=C/c2ccc(Cl)cc2)cc1", "growth": "94.3%"},
      {"smiles": "COc1c(C(=O)Nc2ccc(C)c(Br)c2)ccc2ccccc12", "growth": "87.9%"},
      {"smiles": "COc1ccc(NC(=O)c2cc(NCc3cc(O)ccc3O)ccc2O)cc1", "growth": "88.5%"},
      {"smiles": "COc1ccc2nc(Cl)cc(C)c2c1", "growth": "94.1% and 91.3%"},
      {"smiles": "O=C(Nc1cccc([N+](=O)[O-])c1)NN1CCCCCC1", "growth": "88.7%"},
      {"smiles": "COc1ccc(N2CCN(C3=C(Cl)C(=O)C(C)=C(C)C3=O)CC2)cc1", "growth": "74.1%"},
      {"smiles": "CS(=O)(=O)C1=CN(CCO)C(=O)N2CCCN=C12", "growth": "93.3%"},
      {"smiles": "CCCCCCCCn1ccc2cc(NC(=O)Cn3cc(CN4CCCCC4)nn3)ccc21", "growth": "-14.6% (active)"},
      {"smiles": "CCCCCCCCCCCC[n+]1ccc(C(N)=O)cc1", "growth": "-42.1% (active)"},
      {"smiles": "Cn1cc(-c2ccc3cc(-c4ccc(CC(=O)Nc5cc(C(C)(C)C)on5)cc4)cnc3c2)cn1", "growth": "30.7%"},
      {"smiles": "CC(C)CNCC(O)COc1ccc(C(C)(C)c2ccc(OCC(O)CNCC(C)C)cc2)cc1", "note": "(stereo not drawn)", "growth": "62.5%"},
      {"smiles": "C/C(O)=C(/C=N/C(=S)Nc1ccccc1)C(=O)Nc1ccccc1C", "growth": "99.7%"},
      {"smiles": "Cc1ccc2c(n1)C(=O)C(Cl)=C(Nc1cccc(C(C)C)c1)C2=O", "growth": "-9.52% (active)"},
      {"smiles": "S=c1nc[nH]c2nc[nH]c12", "growth": "6.65% [50 µM] (active)"},
      {"smiles": "C#Cc1nc(C2=C(C)C(O)/C(=N/O)C2)cs1", "note": "(stereo not drawn)", "growth": "74.5%"},
      {"smiles": "Cn1c(N2NC(=O)C(N=Nc3ccc(S(N)(=O)=O)cc3)C2=O)nc(-c2ccco2)c(C#N)c1=O", "note": "(stereo not drawn)", "growth": "-17.9% (active)"},
      {"smiles": "Cn1cc(-c2nn3cc(-c4ccncc4)nc3s2)c2cc(F)ccc21", "growth": "54.6%"},
      {"smiles": "O=C1/C(=C/c2ccc([N+](=O)[O-])cc2)COc2ccc(O)c(O)c21", "growth": "-90.9% (active)"},
      {"smiles": "O=C(O)c1c2c(nc3ccccc13)Cc1ccccc1-2", "growth": "128% and 89.3%"}
    ]}
  ]
}
